Laboratory results from PubChem BioAssay.
Several values for one entry are separate records, joined by “and”; a condition that tells them apart may be missing. Equal values may be shown once. Activity calls are given as the source filed them.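 Rule for the calls, unless noted: active = thallium flux through the channel raised or lowered by more than 3 SD from vehicle-only wells, actives on both sides; inactive = the rest.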

Columns and labels:
[1] = P. berghei load reduction in hepatocytes – cell-based, HepG2, luciferase luminescence, HepG2 viability, primary screen (AID 624349; in the data active = parasite load remaining mostly below about 12%, no sharp cut-off; inactive = mostly above about 10%;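 note: 100% = mean of DMSO negative control wells on the same plate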); conditions: P. berghei liver stage in HepG2, luciferase luminescence, concentration not given here; parasite load remaining: stronger effect = lower value; viability: measured here: HepG2 viability without parasites
[2] = signal quenchers or enhancers, Cy5 substrate/SSB – biochemical, NIH Clinical Collection, E. coli SSB, artefact control for HCV NS3 helicase inhibitor project (AID 743268; call rule not given here); conditions: Cy5-oligo bound E. coli SSB, fluorescence interference
[3] = system: Hepatitis C virus NS3 helicase; assay: blockers of NS3h binding to DNA – biochemical, fluorescence polarization, NIH Clinical Collection, primary screen (AID 743270; call rule not given here); conditions: NS3 helicase binding to Cy5-dT15 DNA, stronger effect = higher value, concentration not given here
[4] = target: Single-stranded DNA-binding protein (Escherichia coli (strain K12)) (UniProt P0AGE0); assay: SSB-ssDNA binding inhibitors – biochemical, fluorescence polarization, NIH Clinical Collection, counter-screen for HCV NS3 helicase inhibitor project (AID 743271; in the data active = inhibition above about 28%); conditions: E. coli SSB-DNA binding, stronger effect = higher value, concentration not given here
[5] = compounds distorting NS3 helicase fluorescence signal – biochemical, NIH Clinical Collection, artefact control for HCV NS3 helicase inhibitor project (AID 743272; call rule not given here;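 note: HCV NS3 helicase with a Cy5 labelled single stranded DNA probe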); conditions: fluorescence interference counterscreen, HCV NS3 helicase assay; stronger effect = lower value
[6] = modulation of C. elegans fzo-1 (AID 1259413; call rule not given here;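 note: fzo-1 mutant C. elegans worms in liquid wells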); conditions: C. elegans fzo-1 modulator screen, mean read-out; stronger effect = higher value
[7] = MELAS cybrid and Rieske KO viability enhancers – cell-based, MELAS cybrids, Rieske KO mouse fibroblasts, CellTiter-Glo, primary screen (AID 1508586;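 active = mean z-score across replicates of 1.96 or higher in either the MELAS or the Rieske mutant cell line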;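 note: z relative to plate mean and SD of compound and empty wells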); conditions: low glucose
F380Y = assay: BK channel mutant inhibitors and activators – cell-based, U2OS BacMam, thallium flux, beta subunits, selectivity assay, profiling panel (AID 1259406); conditions: U2OS BacMam BK variants, at 30 µM;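 note: initial slope of Thallos dye fluorescence rise after thallium is added; log ratio against the mean of 0.3% DMSO vehicle wells on the same plate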
F380Y/beta1 = assay: as above; conditions: U2OS BacMam BK variants, at 30 µM
F380Y/beta2Delta = assay: as above; conditions: U2OS BacMam BK variants, at 30 µM
F380Y/beta4 = assay: as above; conditions: U2OS BacMam BK variants, at 30 µM
[8] = target: Calcium-activated potassium channel subunit alpha-1 (Homo sapiens) + Leucine-rich repeat-containing protein 26 (Homo sapiens) (UniProt Q12791+Q2I0M4); assay: as above; conditions: U2OS BacMam BK variants, F380Y/Slo1WT/gamma1, at 30 µM
Calcium-activated potassium channel subunit alpha-1 (Homo sapiens) + Leucine-rich repeat-containing protein 26 (Homo sapiens), sequence (Q2I0M4 whole entry, looked up, one chain of several): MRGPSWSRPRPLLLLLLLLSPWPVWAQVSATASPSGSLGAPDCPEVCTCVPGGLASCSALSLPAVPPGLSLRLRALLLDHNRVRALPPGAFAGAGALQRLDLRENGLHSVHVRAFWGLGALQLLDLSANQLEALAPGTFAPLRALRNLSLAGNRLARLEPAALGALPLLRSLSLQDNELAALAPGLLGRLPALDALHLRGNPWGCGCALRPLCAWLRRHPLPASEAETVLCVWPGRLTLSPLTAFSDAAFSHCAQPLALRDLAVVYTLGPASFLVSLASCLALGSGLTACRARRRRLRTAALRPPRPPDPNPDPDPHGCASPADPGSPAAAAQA

R275C = assay: as above; conditions: U2OS BacMam BK variants, at 30 µM
R275C/beta1 = assay: as above; conditions: U2OS BacMam BK variants, at 30 µM
R275C/beta2Delta = assay: as above; conditions: U2OS BacMam BK variants, at 30 µM
R275C/beta4 = assay: as above; conditions: U2OS BacMam BK variants, at 30 µM
R275C/Slo1WT/beta2 = assay: as above; conditions: U2OS BacMam BK variants, at 30 µM
[9] = viability loss with induced miR-34 in A549 – imaging, A549 dox-inducible miR-34, nuclei and caspase counts, primary screen (AID 1347080;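 active = compounds whose cell count with miR-34 switched on is under 0.7 times the count with it off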); conditions: A549 miR-34 inducible, Hoechst nuclei count, 48 h
[10] = EMT-state selective cytotoxicity in co-culture – imaging, PC-3E GFP, TEM4-18 mCherry, primary screen (AID 1345086;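 active = compounds killing one labelled cell type while sparing the other, by normalised counts and ratio limits, not self-fluorescent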;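 note: cells exposed to compound for 72 h before imaging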;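 for red/green cell ratio (normalised): normalised mesenchymal count divided by normalised epithelial count so high means epithelial killing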); conditions: PC-3E GFP / TEM4-18 mCherry co-culture, imaging cell counts, at 1 µM
[11] = MELAS cybrid survival, CellTiter-Glo 48 h, stronger effect = higher value
[12] = Rieske KO mouse fibroblast survival, CellTiter-Glo 72 h
[13] = stronger effect = lower value, cell number ratio, induced over uninduced
[14] = measured here: relative caspase fold change +Dox/-Dox
[15] = measured here: total cells with miR-34 induction, stronger effect = lower value
[16] = measured here: total cells without miR-34 induction

Cc1cc2c(s1)Nc1ccccc1N=C2N1CCN(C)CC1
inactive: parasite load remaining [1] 58.8% and 82.2% and 32.6% | fluorescence ratio [2] 1.04 | inhibition [3] -1.19% | inhibition [4] -3.18% | fluorescence ratio [5] 1 | mean signal [6] 245 | z-score [7, 11] -0.362 and 0.328 and 0.46 | log fold change Tl+ flux (F380Y/beta1) 0.0857 | log fold change Tl+ flux (F380Y/beta2Delta) 0.0704 | log fold change Tl+ flux [8] -0.004 | log fold change Tl+ flux (R275C) -0.00393 | log fold change Tl+ flux (R275C/beta1) 0.000391 | log fold change Tl+ flux (R275C/beta2Delta) -0.0244 | log fold change Tl+ flux (R275C/beta4) -0.0479 | log fold change Tl+ flux (R275C/Slo1WT/beta2) 0.0472
0.469 and -0.59 and 1.26: z-score [7, 12]
151% and 67.6% and 138%: viability [1]
active: log fold change Tl+ flux (F380Y) 0.136 | log fold change Tl+ flux (F380Y/beta4) 0.111

CNCC[C@@H](Oc1ccccc1C)c1ccccc1
active: log fold change Tl+ flux (R275C/beta2Delta) 0.125
8710: cell count [9, 16]
66.2%: viability [1]
7910: cell count [9, 15]
inactive: parasite load remaining [1] 70.5% | fluorescence ratio [2] 1.06 | inhibition [3] -0.4% | inhibition [4] -3.95% | fluorescence ratio [5] 0.98 | mean signal [6] 246 | fold change [9, 13] 0.908 | z-score [7, 11] -1.06 | log fold change Tl+ flux (F380Y) 0.0847 | log fold change Tl+ flux (F380Y/beta1) -0.000881 | log fold change Tl+ flux (F380Y/beta2Delta) 0.0334 | log fold change Tl+ flux (F380Y/beta4) 0.0851 | log fold change Tl+ flux [8] -0.0181 | log fold change Tl+ flux (R275C) -0.0128 | log fold change Tl+ flux (R275C/beta1) 0.0385 | log fold change Tl+ flux (R275C/beta4) 0.0404 | log fold change Tl+ flux (R275C/Slo1WT/beta2) -0.0597
-0.171: z-score [7, 12]
1.95: fold change [9, 14]

Cc1c(C(=O)NN2CCCCC2)nn(-c2ccc(Cl)cc2Cl)c1-c1ccc(I)cc1
-0.0666: z-score [7, 12]
inactive: parasite load remaining [1] 23% | fluorescence ratio [2] 0.91 | inhibition [3] 0.66% | fluorescence ratio [5] 0.92 | mean signal [6] 229 | z-score [7, 11] -0.338 | log fold change Tl+ flux (F380Y) 0.00861 | log fold change Tl+ flux (F380Y/beta1) -0.0372 | log fold change Tl+ flux (F380Y/beta2Delta) -0.0265 | log fold change Tl+ flux (F380Y/beta4) -0.0348 | log fold change Tl+ flux [8] -0.0487 | log fold change Tl+ flux (R275C) 0.0781 | log fold change Tl+ flux (R275C/beta1) 0.0181 | log fold change Tl+ flux (R275C/beta2Delta) -0.00675 | log fold change Tl+ flux (R275C/beta4) 0.0297 | log fold change Tl+ flux (R275C/Slo1WT/beta2) 0.0305
70.4%: viability [1]

CN(C)CCc1c[nH]c2ccc(Cn3cncn3)cc12
1.13: normalised cell number ([10]; measured here: mesenchymal TEM4-18 mCherry cell survival)
inactive: parasite load remaining [1] 45% and 103% | fluorescence ratio [2] 1.13 | inhibition [3] 0.4% | inhibition [4] 5.29% | fluorescence ratio [5] 0.91 | mean signal [6] 236 | red/green cell ratio (normalised) ([10]; actives lie on both sides, counts scaled to control wells, 1 = unselective) 0.92 | fold change [9, 13] 0.991 and 0.886 and 0.916 | z-score [7, 11] -0.276 and 0.545 | log fold change Tl+ flux (F380Y) -0.0521 | log fold change Tl+ flux (F380Y/beta1) -0.0483 | log fold change Tl+ flux (F380Y/beta2Delta) 0 | log fold change Tl+ flux (F380Y/beta4) 0.0107 | log fold change Tl+ flux [8] 0.0357 | log fold change Tl+ flux (R275C/beta1) -0.00809 | log fold change Tl+ flux (R275C/beta2Delta) -0.0421 | log fold change Tl+ flux (R275C/beta4) 0.00222 | log fold change Tl+ flux (R275C/Slo1WT/beta2) 0.0127
active: log fold change Tl+ flux (R275C) -0.121
7610 and 7730 and 12300: cell count [9, 15]
1.31 and 0.982 and 5.76: fold change [9, 14]
99.5% and 78.1%: viability [1]
7680 and 8720 and 13400: cell count [9, 16]
1.24: normalised cell number ([10]; measured here: epithelial PC-3E GFP cell survival)
0.697 and -0.263: z-score [7, 12]
